Screens: PubChem BioAssay, National Center for Advancing Translational Sciences (NCATS)
The list is not random: actives were taken first. Their share in the collection is about 1.2%.
RXFP1 antagonist = blocks the human relaxin receptor RXFP1 | AID 1259400 | HEK293-RXFP1, relaxin-stimulated cAMP HTRF, 30 min; hits give low values | 350,000 tested, 0.59% active | activity change, negative = inhibition, % at 57.5 µM;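 active means activity change of -60% or lower, but not beyond a set lower limit; inconclusive means change between -60% and -40%, or beyond the set limit; inactive means change above -40%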
Target sequence (Q9HBX9 whole entry, looked up): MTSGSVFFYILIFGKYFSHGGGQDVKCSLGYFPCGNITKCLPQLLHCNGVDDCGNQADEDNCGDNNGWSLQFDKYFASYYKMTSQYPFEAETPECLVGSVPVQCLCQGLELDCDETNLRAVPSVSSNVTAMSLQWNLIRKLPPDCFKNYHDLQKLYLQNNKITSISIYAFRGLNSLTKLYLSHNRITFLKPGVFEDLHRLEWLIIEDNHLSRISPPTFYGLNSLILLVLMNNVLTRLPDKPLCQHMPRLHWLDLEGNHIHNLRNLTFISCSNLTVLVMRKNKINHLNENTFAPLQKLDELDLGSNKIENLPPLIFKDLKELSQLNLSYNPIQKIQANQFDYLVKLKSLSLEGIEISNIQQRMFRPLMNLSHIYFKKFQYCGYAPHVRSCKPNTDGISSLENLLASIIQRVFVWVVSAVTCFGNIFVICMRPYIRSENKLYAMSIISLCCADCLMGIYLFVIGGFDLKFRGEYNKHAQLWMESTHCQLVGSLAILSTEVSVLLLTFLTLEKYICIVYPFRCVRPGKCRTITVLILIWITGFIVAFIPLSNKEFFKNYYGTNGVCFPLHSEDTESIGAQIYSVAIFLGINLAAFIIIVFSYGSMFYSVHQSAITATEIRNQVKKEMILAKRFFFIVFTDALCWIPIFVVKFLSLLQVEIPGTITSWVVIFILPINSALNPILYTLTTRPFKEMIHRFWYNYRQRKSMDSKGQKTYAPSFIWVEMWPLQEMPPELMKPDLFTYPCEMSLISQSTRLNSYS
RXFP1 ag = activates the human relaxin receptor RXFP1; Q9HBX9; HEK293T-RXFP1 cAMP TR-FRET, 30 min; response scale: percent of porcine relaxin response, buffer zero; Potency, µM (titrated, usually from 57.5 µM), actives largely listed as activators; 370,000 tested, 0.3% active; AID 2676; active means well fitted activation curve with a large enough effect; inconclusive means small, poorly fitted or top-dose-only effect; further: nearly all actives have a fitted effect of over 60% in size
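HEK293T cells stably expressing RXFP1 were pretreated with the PDE4 inhibitor Ro 20174, exposed to compounds for 30 min at 37C, lysed, and cAMP was read by TR-FRET. Data normalized to buffer (basal) and 29 nM porcine relaxin (100%).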
gsp antag = antagonizes gsp, the McCune-Albright syndrome mutation; Potency, µM (top dose mostly 76.9 µM), usual class: inhibitors; gsp-mutant cells, cAMP HTRF, 30 min; 340,000 tested, 0.4% active; calls by dose curve; cell line not stated here;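 further: intracellular cAMP measured with PDE inhibitor Ro 20-1724 present during compound exposure; nearly all actives have a fitted effect of over 65% in size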
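Cells, 2000/well, grown 16–24 h in DMEM 10% FBS with 0.5 mg/ml G418, then compounds plus […] (300 uM addition stock), 30 min at 37C. cAMP read by HTRF (cAMP-d2 and anti-cAMP antibody-K in lysis buffer) after 30 min RT.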
gsp agonist = gsp mutant agonism | 340,000 tested, 0.13% active | Potency, µM (top dose mostly 76.9 µM), hits mostly activators | gsp mutant cells, cAMP HTRF, 30 min; active means well fitted activation curve with a large enough effect; inconclusive means small, poorly fitted or top-dose-only effect, or another doubt; inactive means no such curve, though single readings can be large or run the other way; cell line not stated here;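 further: phosphodiesterase inhibitor Ro 20-1724 added with compounds to block cAMP breakdown; nearly all actives have a fitted effect of over 60% in size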
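Cells in DMEM/10% FBS with G418 were pretreated with compounds in DMSO plus […] (300 uM stock) for 30 min at 37C. cAMP was measured by HTRF (cAMP-d2 plus anti-cAMP antibody-K) after 30 min at room temperature.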
pAkt inh = blocks phosphorylation of Akt; Neuro2A IGF-stimulated pAkt S473 HTRF, 20 min; hits give low values; activity change, % for hits at 50 µM; 360,000 tested, 0.32% active; in the data active means activity change below about -80%; inconclusive means mostly about -51% to -80%
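Neuro2A cells (4,500/well, DMEM with 0.5% FBS) were treated with compound at a single 50 µM final concentration, stimulated with 6 nM IGF for 20 min at 37 °C, and lysed. Phospho-Akt Ser473 was read by HTRF as 665/615 ratio ×10^4.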
A number is an active result; - = inactive; ? = inconclusive; . = no result given; [ ] = dose if it differs, or a comment.

SMILES | RXFP1 antagonist | RXFP1 ag | gsp antag | gsp agonist | pAkt inh
CC(=O)OCC1=C(C(=O)O)N2C(=O)[C@@H](N)[C@H]2SC1 | - | . | . | . | .
CC12CCC(=O)C=C1CCC1C2CCC2(C)C(O)CCC12 (stereo unspecified) | - | - | - | - | -
COC(=O)C1=C(C(=O)OC)C2OC1c1cc3ccccc3cc12 | -119.7 | . | - | ? | -
COc1ccc(C2SCC(=O)Nc3c2c(=O)[nH]n3C2CCCCC2)cc1 (stereo unspecified) | - | - | - | - | -105.2%
C#CC(O)(C=CCl)CC (stereo unspecified) | - | . | . | . | .
Cc1ccc(-c2cc(-c3ccccc3)cc(-c3ccccc3)[n+]2-c2ccccc2)cc1 | . | - | 50µM | . | -
O=c1c2ccccc2nc(/C=C/c2ccccc2)n1-c1ccc(O)cc1 | - | - | - | - | -
O=c1[nH]c(=S)[nH]c(O)c1N=Nc1ccc2c(c1)OCCO2 | -95.3 | - | - | -[15.4 µM] | -
O=C(Nc1ccc(Oc2ccc(Cl)cc2)c(Cl)c1)c1cc(I)cc(I)c1O | -92.3 | - | ? | . | -
CCc1ccc(N2C(=O)NC(=O)/C(=C\C=C\c3ccco3)C2=O)cc1 | - | - | - | - | -
COc1ccc(C(c2ccc(OC)cc2)C(Cl)(Cl)Cl)cc1 | -93.5 | - | - | . | -
O=C(CBr)Nc1ccc(Cl)cc1C(=O)c1ccccc1F | - | . | . | . | .
O=[N+]([O-])c1cc(Cl)c(O)c(-[n+]2c(-c3ccccc3)cc(-c3ccccc3)cc2-c2ccccc2)c1 | - | - | 12.6µM | ? | -
COP(=S)(OC)Oc1cc(Cl)c(Cl)cc1Cl | - | . | . | . | .
Cc1ccc(N2C(=O)NC(=O)/C(=C/C=C/c3ccco3)C2=O)cc1 | -62.2 | - | - | - | -
O=C(Nc1ccc(Br)cc1)c1cc(Br)cc(Br)c1O | -81.1 | . | . | . | .
O=c1cc(C(F)(F)F)c2cc3c4c(c2o1)CCCN4CCC3 | - | - | - | 10µM | -
O=c1[nH]c(=S)[nH]c(O)c1N=Nc1ccc2c(c1)OCO2 | - | - | - | - | -
Cc1nc2ccccc2c(=O)n1-c1ccccc1Cl | - | . | . | . | .
COc1ccc(C2=NCC(=O)N(CC(=O)NCc3ccco3)c3sc4c(c32)CCCC4)cc1 | - | - | ? | - | -
COc1cccc(C(=O)CCN[C@@H](C)[C@H](O)c2ccccc2)c1 | - | . | . | . | .
Cn1cccc1/C=C1/C(=O)NC(=S)N(Cc2ccc(F)cc2)C1=O | -69 | - | - | -[15.4 µM] | -
Nc1ccccc1C(=O)OCC(O)CO (stereo unspecified) | - | . | . | . | .
C[n+]1c(-c2ccccc2)c2cc(N)ccc2c2ccc(N)cc21 | . | - | 35µM | . | -
O=C(c1ccc2c3c(cccc13)CC2)C1CCCN(Cc2ncc[nH]2)C1 (stereo unspecified) | - | - | . | -[15.4 µM] | -
SMILES | RXFP1 antagonist | RXFP1 ag | gsp antag | gsp agonist | pAkt inh
Cc1ccc(-c2cc(-c3ccc(C)cc3)[n+](-c3ccccc3)c(-c3ccc(C)cc3)c2)cc1 | . | - | - | . | -
CN1CCC(N(Cc2ccccc2)c2ccccc2)CC1 | - | . | . | . | .
CCC(=O)O[C@H]1CC[C@H]2[C@@H]3CCC4=CC(=O)CC[C@]4(C)[C@H]3CC[C@]12C | -68.0 | . | - | . | -
c1ccc(-c2cc(-c3ccccc3)[n+](-c3ccccc3)c(-c3ccccc3)c2)cc1 | ? | - | 50µM | -[15.4 µM] | -
CN(C)CCc1c[nH]c2ccccc12 | - | . | . | . | .
O=c1oc2ccccc2c(O)c1[C@H]1c2ccc(O)cc2Oc2c1c(=O)oc1ccccc21 | - | 17.8µM | - | - | -
CN1/C(=C\C=C2C(=O)NC(=S)NC2=O)C(C)(C)c2ccccc21 | - | - | 50.1µM | - | -
Cc1cc2c(C(F)(F)F)cc(=O)oc2c2c1NCCC2 | - | - | - | 16µM | -
O=C1NC(=O)N(Cc2ccc(F)cc2)C(=O)/C1=C\C=C\c1ccco1 | -69.7 | - | - | - | -
CN(C)c1ccc(-[n+]2c(-c3ccccc3)cc(-c3ccccc3)cc2-c2ccccc2)cc1 | -105 | - | - | ? | -
O=c1[nH]c(=S)n(Cc2ccc(F)cc2)c(O)c1C=NCc1ccc2c(c1)OCO2 | - | 25µM | - | ? | -
